For the assay, the target named is T1, ZGPAT 120-268 zf-CCCH+TUDOR (domain begin residue: 120, domain end residue: 268), Q8N5A5.
T1 chain: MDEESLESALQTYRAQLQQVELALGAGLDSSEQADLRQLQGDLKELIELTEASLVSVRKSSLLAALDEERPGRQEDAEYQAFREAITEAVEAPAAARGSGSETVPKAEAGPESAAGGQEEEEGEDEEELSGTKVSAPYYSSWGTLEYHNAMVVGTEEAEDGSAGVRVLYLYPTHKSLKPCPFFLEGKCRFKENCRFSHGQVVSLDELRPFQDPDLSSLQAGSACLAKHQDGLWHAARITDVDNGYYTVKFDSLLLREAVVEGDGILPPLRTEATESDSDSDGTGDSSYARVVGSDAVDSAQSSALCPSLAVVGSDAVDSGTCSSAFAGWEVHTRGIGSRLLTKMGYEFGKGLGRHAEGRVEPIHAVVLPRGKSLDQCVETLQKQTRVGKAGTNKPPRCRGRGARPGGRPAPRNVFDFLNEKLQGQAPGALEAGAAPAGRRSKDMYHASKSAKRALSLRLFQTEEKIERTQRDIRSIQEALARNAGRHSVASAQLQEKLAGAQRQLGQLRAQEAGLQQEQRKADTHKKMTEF
Briefly: phage ELISA signal ratio (GST-PRM binding over GST background); higher = stronger binding of peptide-phage to the PRM. The procedure, abridged:
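An M13 phage library with randomized hexadecapeptides on the gene-8 major coat protein, each peptide lacking cysteine and flanked by glycine, was selected for five rounds against human peptide recognition domains fused to the C-terminus of glutathione S-transferase (GST) and expressed in 96-well plates. Approximately 48 clones from rounds 4 and 5 went to phage ELISA. The reported value is the ELISA signal on the GST-domain fusion over the signal on GST alone, and positive clones were sequenced.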
For orientation: An ELISA detects its analyte on a solid surface through an enzyme-linked reagent.

Regarding DYMSTLFDSIPTHVST, the “phage ELISA signal ratio” value stood at 8.28.
DYMSQLWDHMSVDIYP: the “phage ELISA signal ratio” value was 5.82.
In the case of SQAMDLNAGWPWDIVM, the “phage ELISA signal ratio” value came out at 8.17.

Values taken from the supplement of paper PMC7724964.
